The target of assay [1] is Aryl hydrocarbon receptor (Homo sapiens) (UniProt P35869). Description: qHTS assay to identify small molecule that activate the aryl hydrocarbon receptor (AhR) signaling pathway (AID 743085). Further: nearly all actives have a fitted effect of over 15% in size. Further: potency means the concentration at half of the fitted maximal effect.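 On activation: HG2L7.5c1 human HepG2 liver cells with stably integrated DRE-driven firefly reporter; series mostly up to about 70 µM.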 In short, it runs like this:
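HepG2 cells (HG2L7.5c1) stably carrying a firefly luciferase reporter driven by 20 dioxin responsive elements were exposed to compound for 24 h at 37C after a 5 h settling period; luminescence rise (ONE-Glo) indicated activation.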

Assay [2] deals with Peroxisome proliferator-activated receptor gamma (Homo sapiens) (UniProt P37231). Kind of assay: qHTS assay to identify small molecule agonists of the peroxisome proliferator-activated receptor gamma (PPARg) signaling pathway (AID 743094; active means well fitted activation curve with a large enough effect in the signal ratio in the repeat runs, not every such curve was filed as active; the % refers to the signal ratio). The procedure, abridged: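 Stably transfected HEK293H cells (GeneBLAzer PPARg UAS-bla) were incubated with test substances for 17 h at 37C after a 5 h pre-incubation; beta-lactamase activity was then detected by FRET substrate fluorescence.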
Sequence of Peroxisome proliferator-activated receptor gamma (Homo sapiens) (P37231 whole entry, looked up): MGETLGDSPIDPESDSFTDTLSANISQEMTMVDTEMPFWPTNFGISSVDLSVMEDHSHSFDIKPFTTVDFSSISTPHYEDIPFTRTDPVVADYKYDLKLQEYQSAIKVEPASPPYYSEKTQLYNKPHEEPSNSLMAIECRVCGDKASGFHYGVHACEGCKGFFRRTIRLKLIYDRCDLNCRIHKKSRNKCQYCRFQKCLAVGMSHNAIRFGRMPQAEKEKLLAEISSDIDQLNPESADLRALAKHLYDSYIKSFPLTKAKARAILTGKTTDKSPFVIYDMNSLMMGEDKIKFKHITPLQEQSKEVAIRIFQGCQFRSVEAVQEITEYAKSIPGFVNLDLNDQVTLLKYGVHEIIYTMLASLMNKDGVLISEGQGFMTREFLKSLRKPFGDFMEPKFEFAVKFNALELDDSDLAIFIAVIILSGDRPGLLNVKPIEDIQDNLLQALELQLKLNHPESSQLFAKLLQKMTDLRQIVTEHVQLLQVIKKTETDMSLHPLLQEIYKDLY

A short description of assay [3]: qHTS assay for small molecule activators of the heat shock response signaling pathway (AID 743210; active means well fitted activation curve with a large enough effect in the signal ratio in the repeat runs, with a control signal flat, not every such curve was filed as active; the % refers to the signal ratio;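 further: HeLa cells with beta-lactamase reporter driven by heat shock elements; series mostly up to about 63 µM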). In short, it runs like this:
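In HSE-bla HeLa cells, 5 h compound incubation (37 C) precedes addition of LiveBLAzer B/G substrate; after 2.5 h at room temperature, fluorescence intensity indicates reporter induction.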

A short description of assay [4]: qHTS assay to identify small molecule agonists of the peroxisome proliferator-activated receptor delta (PPARd) signaling pathway - cell viability counter screen (AID 743211). Further: nearly all actives have a fitted effect of over 55% in size. In short, it runs like this:
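PPARd-bla HEK293H cells (UAS-beta-lactamase reporter) were treated with compounds for 17 h at 37 C. Viability was then read in the same wells by CellTiter-Glo luminescence after 30 min at room temperature.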

The target in assay [5] is Peroxisome proliferator-activated receptor delta (Homo sapiens) (UniProt Q03181). Kind of assay: qHTS assay to identify small molecule agonists of the peroxisome proliferator-activated receptor delta (PPARd) signaling pathway (AID 743212; calls by dose curve). The procedure, abridged:
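HEK293H UAS-bla reporter cells, human PPARd system; compounds delivered in DMSO after 5 h plating, then at 37 C. Beta-lactamase FRET read, 2 h RT substrate step.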

Assay [6] can be described thus: qHTS assay to identify small molecule antagonists of the peroxisome proliferator-activated receptor delta (PPARd) signaling pathway - cell viability counter screen (AID 743213). Further: nearly all actives have a fitted effect of over 50% in size. The procedure, abridged: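 CellTiter-Glo was added to PPARd-bla HEK293H wells following 17 h compound treatment in the presence of 300 nM L165041. Luminescence was recorded after 30 min at room temperature.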

Assay [7] in a line: qHTS assay for small molecule agonists of the antioxidant response element (ARE) signaling pathway - cell viability counter screen (AID 743203; calls by dose curve; further: nearly all actives have a fitted effect of over 55% in size). In short, it runs like this: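 Cells (ARE-bla HepG2, 2,000/well) receive DMSO-dissolved compounds after a 5 hrs rest. Plates incubate 16 hrs at 37C/5% CO2. CellTiter-Glo luminescence is then recorded after 30 min at room temperature.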

The nature of assay [8]: qHTS assay for small molecule activators of the heat shock response signaling pathway - cell viability counter screen (AID 743209). Further: nearly all actives have a fitted effect of over 50% in size. In short, it runs like this:
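Quantitative HTS format, Tox21 10K library. HeLa cells carrying an HSE-driven beta-lactamase reporter were treated 5 h at 37 C, then assessed for viability by CellTiter-Glo luminescence.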

Assay [9] can be described thus: qHTS assay to identify small molecule antagonists of the farnesoid-X-receptor (FXR) signaling pathway - cell viability counter screen (AID 743221; active means well fitted cell-killing curve with a large enough effect in the repeat runs, not every such curve was filed as active; further: nearly all actives have a fitted effect of over 50% in size). The procedure, abridged: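 FXR-UAS-bla HEK 293T cells were treated with test compounds plus chenodeoxycholic acid (50 uM final) for 16 h at 37 C. Cell viability in the same wells was then read as CellTiter-Glo luminescence after 30 min at room temperature.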

Assay [10] is described as follows: qHTS assay to identify small molecule agonists of the vitamin D receptor (VDR) signaling pathway - cell viability counter screen (AID 743224). Further: series mostly up to about 63 µM; nearly all actives have a fitted effect of over 50% in size. The procedure, abridged:
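VDR-bla cell line, quantitative HTS format; 16 h compound incubation (37C, 5% CO2); ATP-based CellTiter-Glo luminescence measured in the reporter assay wells.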

Assay [11] can be described thus: qHTS assay to identify small molecule antagonists of the peroxisome proliferator-activated receptor gamma (PPARg) signaling pathway - cell viability counter screen (AID 743194). Further: nearly all actives have a fitted effect of over 55% in size. In short, it runs like this:
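Viability was measured as CellTiter-Glo luminescence in GeneBLAzer PPARg UAS-bla HEK293H cells. These cells had been exposed 17 h at 37 C to compounds together with rosiglitazone at 50 nM final, with the beta-lactamase readout taken in the same wells.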

Assay [12] can be described thus: qHTS assay for small molecule agonists of the antioxidant response element (ARE) signaling pathway (AID 743202; active means well fitted activation curve with a large enough effect in the signal ratio in the repeat runs, not every such curve was filed as active; the % refers to the signal ratio; further: potency means the concentration at half of the fitted maximal effect). The procedure, abridged: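 An ARE-responsive beta-lactamase gene stably integrated in HepG2 cells serves as reporter. After 5 h plating and 16 h compound incubation at 37 C, fluorescence of the B/G FRET substrate was measured.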
A short description of assay [13]: qHTS assay to identify small molecule antagonists of the vitamin D receptor (VDR) signaling pathway - cell viability counter screen (AID 743225). Further: nearly all actives have a fitted effect of over 50% in size. In short, it runs like this:
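VDR-bla HEK 293T cells, 4 h pre-incubation at 37C, then compound plus 1-alpha,25-dihydroxyvitamin D3 (3 nM final) for 16 h. After the beta-lactamase FRET read, CellTiter-Glo was added to the same wells; luminescence after 30 min at room temperature.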

The nature of assay [14]: qHTS assay to identify small molecule agonists of the farnesoid-X-receptor (FXR) signaling pathway - cell viability counter screen (AID 743218). Further: nearly all actives have a fitted effect of over 45% in size. The procedure, abridged:
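In GeneBLAzer FXR-UAS-bla HEK 293T cells, compounds act for 16 h at 37 C. Cell viability is then scored in the reporter wells by CellTiter-Glo, 30 min at RT, luminescence.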

The target of assay [15] is Bile acid receptor (Homo sapiens) (UniProt Q96RI1). Description: qHTS assay to identify small molecule antagonists of the farnesoid-X-receptor (FXR) signaling pathway (AID 743217; active means well fitted inhibition curve with a large enough effect in the signal ratio in the repeat runs, not every such curve was filed as active; the % refers to the signal ratio). The procedure, abridged:
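Beta-lactamase reporter under UAS control in HEK 293T cells; compound exposure 16 h at 37 °C in the presence of chenodeoxycholic acid (50 uM final); signal from B/G FRET substrate after 2 h at room temperature.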

The target is the same in assay [16]. Description: qHTS assay to identify small molecule agonists of the farnesoid-X-receptor (FXR) signaling pathway (AID 743220; active means well fitted activation curve with a large enough effect in the signal ratio in the repeat runs, not every such curve was filed as active; the % refers to the signal ratio). In short, it runs like this:
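Beta-lactamase reporter under UAS control in GeneBLAzer FXR HEK 293T cells (5000/well) measured with LiveBLAzer FRET substrate after 2 h at room temperature. Compound exposure lasted 16 h at 37C.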

Assay [17] deals with Vitamin D3 receptor (Homo sapiens) (UniProt P11473). Description: qHTS assay to identify small molecule agonists of the vitamin D receptor (VDR) signaling pathway (AID 743222; calls by dose curve). The procedure, abridged:
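Agonist activity measured in VDR-bla reporter cells. Exposure 16 h, 37C, 5% CO2; detection by B/G FRET substrate, 2 h RT.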

The target is the same in assay [18]. Description: qHTS assay to identify small molecule antagonists of the vitamin D receptor (VDR) signaling pathway (AID 743223; active means well fitted inhibition curve with a large enough effect in the signal ratio in the repeat runs, not every such curve was filed as active; the % refers to the signal ratio). In short, it runs like this:
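VDR-bla cells were plated, incubated 4 h at 37C, then given compound and 1alpha,25-dihydroxyvitamin D3 (3 nM final). After 16 h at 37C, LiveBLAzer B/G FRET substrate was added for 2 h at room temperature and fluorescence read.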

The nature of assay [19]: qHTS assay to identify small molecule that activate the aryl hydrocarbon receptor (AhR) signaling pathway - cell viability counter screen (AID 743086).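 Further: HepG2 liver cells carrying the AhR DRE luciferase reporter; series mostly up to about 70 µM; nearly all actives have a fitted effect of over 45% in size.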 The procedure, abridged:
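Cytotoxicity counter screen: CellTiter-Fluor signal (30 min, 37 C) in 4000 HepG2 cells/well carrying the DRE-luciferase reporter, following 24 h compound exposure at 37 C.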

In PubChem BioAssay (Tox21) one finds Potency and outcome data, which are given here for eight molecules.

Inconclusive results are not listed. Active and inactive are the calls of the source. Unless noted, the call rests on the fitted dose curve; in most records, active means well fitted curve in the direction sought with a large enough effect in the repeat runs; inconclusive means weak or mixed curves; inactive means no such curve, though single readings can be large; an effect the other way counts as inactive or inconclusive.

Sequence of Peroxisome proliferator-activated receptor delta (Homo sapiens) (Q03181 whole entry, looked up): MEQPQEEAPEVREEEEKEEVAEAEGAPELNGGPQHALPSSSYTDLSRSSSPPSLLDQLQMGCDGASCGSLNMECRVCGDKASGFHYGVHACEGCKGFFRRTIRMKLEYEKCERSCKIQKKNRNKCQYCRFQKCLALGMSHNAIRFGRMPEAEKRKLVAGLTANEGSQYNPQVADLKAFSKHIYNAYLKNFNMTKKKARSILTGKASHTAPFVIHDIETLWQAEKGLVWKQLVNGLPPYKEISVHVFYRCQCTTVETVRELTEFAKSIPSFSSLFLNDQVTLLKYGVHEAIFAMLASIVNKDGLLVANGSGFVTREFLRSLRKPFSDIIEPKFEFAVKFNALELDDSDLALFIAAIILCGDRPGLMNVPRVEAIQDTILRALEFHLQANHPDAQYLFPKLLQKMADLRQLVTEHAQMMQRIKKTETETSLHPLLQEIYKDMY
Sequence of Bile acid receptor (Homo sapiens) (Q96RI1 whole entry, looked up): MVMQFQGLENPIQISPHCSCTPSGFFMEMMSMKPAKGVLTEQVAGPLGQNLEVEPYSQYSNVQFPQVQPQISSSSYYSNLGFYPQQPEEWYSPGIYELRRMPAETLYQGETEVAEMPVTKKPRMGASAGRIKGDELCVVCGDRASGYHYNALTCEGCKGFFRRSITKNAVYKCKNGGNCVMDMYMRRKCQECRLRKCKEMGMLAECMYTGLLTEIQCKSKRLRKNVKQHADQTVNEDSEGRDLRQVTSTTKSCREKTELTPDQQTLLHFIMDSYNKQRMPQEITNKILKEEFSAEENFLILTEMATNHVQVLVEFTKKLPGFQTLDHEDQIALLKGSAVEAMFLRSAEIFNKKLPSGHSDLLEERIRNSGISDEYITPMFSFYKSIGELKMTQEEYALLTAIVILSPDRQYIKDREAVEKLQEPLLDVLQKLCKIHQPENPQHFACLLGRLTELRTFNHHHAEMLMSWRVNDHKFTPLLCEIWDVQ
Sequence of Aryl hydrocarbon receptor (Homo sapiens) (P35869 whole entry, looked up): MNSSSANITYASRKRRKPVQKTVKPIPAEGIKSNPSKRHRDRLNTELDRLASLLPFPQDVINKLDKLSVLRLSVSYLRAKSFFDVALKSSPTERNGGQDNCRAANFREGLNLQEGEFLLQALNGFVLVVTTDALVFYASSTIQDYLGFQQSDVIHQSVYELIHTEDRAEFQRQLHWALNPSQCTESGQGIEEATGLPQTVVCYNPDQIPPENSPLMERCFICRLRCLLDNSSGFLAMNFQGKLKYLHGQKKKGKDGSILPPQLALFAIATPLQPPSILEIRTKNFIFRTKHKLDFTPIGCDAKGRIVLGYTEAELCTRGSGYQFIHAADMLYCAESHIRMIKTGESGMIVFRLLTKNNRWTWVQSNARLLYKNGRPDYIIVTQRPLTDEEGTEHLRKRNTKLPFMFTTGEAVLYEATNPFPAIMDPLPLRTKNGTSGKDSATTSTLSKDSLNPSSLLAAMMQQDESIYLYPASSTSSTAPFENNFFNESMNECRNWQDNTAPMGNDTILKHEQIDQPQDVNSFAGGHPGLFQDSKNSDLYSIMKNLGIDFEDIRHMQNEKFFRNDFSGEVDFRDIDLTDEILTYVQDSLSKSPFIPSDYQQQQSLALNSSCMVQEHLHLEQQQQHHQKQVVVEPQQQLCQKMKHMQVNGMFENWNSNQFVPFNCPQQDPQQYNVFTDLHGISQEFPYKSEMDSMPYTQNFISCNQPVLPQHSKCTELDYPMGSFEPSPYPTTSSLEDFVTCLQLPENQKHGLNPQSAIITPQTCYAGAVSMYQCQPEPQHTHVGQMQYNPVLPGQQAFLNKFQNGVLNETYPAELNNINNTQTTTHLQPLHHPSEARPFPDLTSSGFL
Sequence of Vitamin D3 receptor (Homo sapiens) (P11473 whole entry, looked up): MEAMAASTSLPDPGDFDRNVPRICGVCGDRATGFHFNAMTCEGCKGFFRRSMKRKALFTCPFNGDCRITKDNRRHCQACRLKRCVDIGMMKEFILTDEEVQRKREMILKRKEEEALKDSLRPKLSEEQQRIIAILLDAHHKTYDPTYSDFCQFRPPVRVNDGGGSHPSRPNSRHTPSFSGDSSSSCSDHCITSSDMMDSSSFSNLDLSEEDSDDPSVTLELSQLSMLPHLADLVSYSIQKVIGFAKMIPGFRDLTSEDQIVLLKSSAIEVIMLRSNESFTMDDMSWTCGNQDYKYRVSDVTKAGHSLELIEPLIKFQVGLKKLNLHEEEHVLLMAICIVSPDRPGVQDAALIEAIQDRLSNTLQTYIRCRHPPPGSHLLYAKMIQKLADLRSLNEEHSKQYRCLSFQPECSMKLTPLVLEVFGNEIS

In the case of `Nc1ccc(O)c([N+](=O)[O-])c1`, the Potency in assay [1] is 43.3 µM (active). For the same molecule, the Potency result in [2], in assay [4], in assay [5] and in assay [6] was “inactive” in each case. In addition, the molecule was classed as inactive in [3].

Take `C1=CC2C3C=CC(C3)C2C1` (centres undefined): the Potency entry in assay [7], in assay [8], in assay [6], in [9] and in [10] was “inactive” each time. Besides, the call in [3] was inactive.

`O=C1NS(=O)(=O)c2ccccc21`: the Potency result in [11], in assay [12], in [7], in assay [8], in [4] and in [6] was “inactive” in each case. For the same molecule, the Potency result in [9], in assay [10] and in assay [13] was “inactive” throughout.

Take `CCOC(N)=O`: the Potency result in assay [11], in assay [12], in assay [7], in assay [8], in [4] and in assay [5] was “inactive” each time. Moreover, the Potency result in [6], in assay [14], in assay [9], in assay [10] and in assay [13] was “inactive” in each case. For the same molecule, the molecule was called inactive in assay [3].

Take `CCCC[P+](CCCC)(CCCC)CCCC`: the Potency result in assay [1], in [11], in [12], in assay [7], in assay [8] and in assay [4] was “inactive” in each case. Besides, the Potency entry in assay [6], in [15], in assay [9], in assay [17], in assay [18] and in assay [10] was “inactive” each time. Also, in [13], the Potency entry was “inactive”. Moreover, the outcome in assay [3] and in assay [16] was inactive.

Consider `CC(C)c1c(C(=O)Nc2ccccc2)c(-c2ccccc2)c(-c2ccc(F)cc2)n1CC[C@@H](O)C[C@@H](O)CC(=O)O`, for which the Potency result in [19], in [11], in assay [7], in [8], in [4] and in assay [6] was “inactive” each time. The Potency result in assay [9], in [17], in assay [18], in [10] and in [13] was “inactive” in each case. Moreover, the Potency in assay [12] is 13.2 µM (active). In [3], the outcome was inactive.

On to `Cc1ncc([N+](=O)[O-])n1C`, for which the Potency result in assay [1], in assay [11], in [12], in [7], in assay [8] and in assay [4] was “inactive” in each case. The Potency result in assay [5], in assay [6], in assay [15], in assay [9], in [17] and in assay [18] was “inactive” each time. Moreover, the Potency result in [10] and in assay [13] was “inactive” in each case. Further, the molecule was classed as inactive in [3] and in assay [16].

For `CC(=O)Nc1c(I)c(NC(C)=O)c(I)c(C(=O)O)c1I`, the Potency entry in [11], in assay [12], in assay [7], in assay [8], in assay [4] and in [6] was “inactive” each time. The Potency entry in [9] was “inactive”.
